# Bioassay records deposited in PubChem BioAssay by Johns Hopkins Ion Channel Center.
# The list is not random: actives were taken first. Their share in the collection is about 3.5%.
# KCNK3 inh: human KCNK3 channel inhibition, primary screen; AID 602410; 0.84% of 340,000 active; B-score at 10 µM; CHO-KCNK3 thallium flux, FluxOR fluorescence; hits give low values; O14649;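 active = B-score under library mean minus 4 SD, starting fluorescence ratio at most library mean plus 5 SD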;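 also: more negative B-score means stronger inhibition of thallium flux through KCNK3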
# TMEM16A act: activators or potentiators of mouse TMEM16A chloride channel; HEK293 TMEM16A/YFP-H148Q/I152L, iodide quench fluorescence; hits give low values; B-score at 10 µM; 0.3% of 340,000 active; Q8BHY3;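 active = fluorescence-ratio B-score plate-corrected deviation score at least 3 library SD below zero, with starting fluorescence score within 5 deviations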;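 also: channel opened by trigger with iodide after compound preincubation; score built on the fluorescence ratio of max minus min over baseline; more negative score means more quench and so TMEM16A activation or potentiation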
# KCNK9 block: blocks the human KCNK9 two-pore domain potassium channel; HEK293 KCNK9, FluxOR thallium flux fluorescence; hits give low values; AID 488922; B-score at 10 µM; 1.2% of 310,000 active;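 active = ratio B-score over 3 SD below the library mean, with starting fluorescence within 5 SD of its mean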;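 also: negative B-score means less thallium flux so channel inhibition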
# Kir21 block: inhibitors of mouse Kir2.1 inward-rectifier potassium channel | P35561 | 0.85% of 310,000 active | HEK293-Kir2.1, FluxOR thallium flux fluorescence; hits give low values | B-score at 10 µM;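 active = fluorescence ratio B-score at or below minus 3 SD of library scores, with starting-brightness B-score within 2 SD, cut at about -4.2 in these data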;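 also: channel flux triggered by added potassium and thallium sulfate stimulus; B-score of peak minus minimum fluorescence over baseline after thallium stimulus; more negative B-score means stronger Kir2.1 block with less thallium influx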
# Target sequence (P35561 whole entry, looked up): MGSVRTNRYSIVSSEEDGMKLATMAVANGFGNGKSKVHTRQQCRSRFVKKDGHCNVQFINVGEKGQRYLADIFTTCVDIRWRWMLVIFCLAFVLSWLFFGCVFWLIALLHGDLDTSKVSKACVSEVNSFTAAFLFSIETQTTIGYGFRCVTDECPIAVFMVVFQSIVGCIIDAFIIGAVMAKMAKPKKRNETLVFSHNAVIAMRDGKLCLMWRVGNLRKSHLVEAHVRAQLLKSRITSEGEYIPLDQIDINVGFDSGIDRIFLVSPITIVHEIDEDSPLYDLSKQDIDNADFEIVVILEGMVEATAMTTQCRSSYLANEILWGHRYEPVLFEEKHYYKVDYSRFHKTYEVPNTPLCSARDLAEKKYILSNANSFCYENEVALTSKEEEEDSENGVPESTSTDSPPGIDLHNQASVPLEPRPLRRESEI
# ANO1 block: blocks the mouse calcium-activated chloride channel TMEM16A | Q8BHY3 | HEK293 TMEM16A/YFP iodide influx fluorescence, ionomycin | normalized B-score (activity score, 25-100; higher = stronger inhibition) at 10 µM | 1.2% of 310,000 active | AID 588511;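 active = ratio plate-corrected score three or more library SD toward inhibition, starting fluorescence score within five deviations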;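 also: score derived from kinetic fluorescence span divided by baseline fluorescence per well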
# KCNK3 confirm: confirmation of human KCNK3 two-pore domain potassium channel inhibitors; shares compounds with KCNK3 inh; CHO-KCNK3 thallium flux, FluxOR fluorescence; 0% buffer, 100% carvedilol maximal block; ratio percent of control, % at 10 µM; 99% of 2,400 active;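 active = ratio percent of control, averaged over triplicates, above buffer control mean plus 5 SD, cut at about 64% in these data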;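 also: ratio is the fluorescence rise from min to max over baseline after thallium stimulus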
# KCNK3 uninduced: counter-screen for KCNK3 inhibitors: effect in non-induced cells. shares compounds with KCNK3 inh. non-induced KCNK3 parental cells, FluxOR thallium flux; hits give low values. thallium flux ratio (lower = more inhibition) at 10 µM. 40% of 2,400 active;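 active = thallium flux ratio, averaged over three wells, more than 5 SD below the buffer control mean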;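 also: host cells are CHO cells without KCNK3 induction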
# Hits are given with their value; n = inactive; x = not tested or not shown.
SMILES,KCNK3 inh,TMEM16A act,KCNK9 block,Kir21 block,ANO1 block,KCNK3 confirm,KCNK3 uninduced
COc1cccc2cc(C(C)N(CCCN3CCOCC3)C(=S)Nc3ccc(C)c(C)c3)oc12 (stereo not drawn),-9.3,n,n,n,n,89,n
Cc1ccc(S(=O)(=O)NN=C2CCC(C(C)(C)C)CC2)cc1[N+](=O)[O-] (stereo not drawn),n,n,n,n,n,x,x
CCOc1ccc(Br)cc1S(=O)(=O)N1CCSC1,-9,n,n,-5,n,88,n
COc1ccc(NC(=O)c2sc3nc(C)nc(N4CCN(c5ccccn5)CC4)c3c2C)cc1Cl,-12.3,n,n,n,n,118.0,0.154
CCOC(=O)c1ccc(NC(=O)CSCc2ccco2)cc1,-9.17,n,n,n,n,91.3,n
CCOC(=O)C1=C(C)NC2=C(C(=O)c3ccccc32)C1c1cccc2ccccc12 (stereo not drawn),-11,n,n,n,n,113,0.15
CC(C)CC(=O)Nc1ccc(C(=O)COC(=O)C2CCC2)cc1,n,n,n,n,n,x,x
COc1cccc(CN2CCCC(C(=O)c3ccc4c(c3)OCO4)C2)c1OC (stereo not drawn),n,n,n,n,n,x,x
CN(c1ccccc1)S(=O)(=O)c1cccc(NC(=O)COc2ccccc2)c1,n,n,x,x,x,x,x
O=C(CCS(=O)(=O)c1ccccc1)NC1CCCCC1,n,n,n,n,n,x,x
CN(C)c1oc(-c2ccccc2Cl)nc1P(=O)(c1ccccc1)c1ccccc1,n,n,n,n,n,x,x
Cc1ccccc1-c1nnn(Cc2ccc(F)cc2Cl)n1,-9.04,n,n,n,n,101.3,n
Cc1ccc(C(=O)Nc2cccc(C(F)(F)F)c2)cc1NC(=O)c1csc(-c2ccncc2)n1,n,n,n,n,n,x,x
O=C(CCN1c2ccccc2Sc2ccccc21)OCc1nnc(-c2ccccc2)o1,-9.47,n,n,n,n,72.7,n
CCCOc1ccc(C2NC(=S)NC(C)=C2C(=O)c2ccccc2)cc1OC (stereo not drawn),-9.8,n,n,n,n,97,n
COc1cccc(NC(=O)c2cc(-c3ccc(OC)cc3OC)nc3ccccc23)c1,-9.4,n,n,n,n,103,n
O=C(Nc1cccc(Cl)c1)OC1CCCCc2cccnc21 (stereo not drawn),-9.34,n,n,n,n,116.3,n
C[C@H](CO)N1C[C@H](C)[C@@H](CN(C)Cc2ccc(Cl)c(Cl)c2)Oc2c(NS(=O)(=O)c3cccs3)cccc2C1=O,-14,n,x,x,x,127,0.14
Nc1nc2c(Cl)ccc(Cl)c2s1,n,n,n,n,n,x,x
Cc1cc2ccccn2c1C(=O)c1ccc(S(=O)(=O)N(C)C)cc1,n,n,n,n,n,x,x
COc1ccc(N(CC(=O)NCCSC2CCCCC2)S(C)(=O)=O)c(OC)c1,n,n,n,n,n,x,x
Cc1nn(-c2ccccc2)c2ncc(C(=O)c3cc(Cl)ccc3O)cc12,n,n,n,n,n,x,x
Cc1nc(N2CCN(c3ccccn3)CC2)c2c(C)c(C(=O)N3CCN(c4cccc(Cl)c4)CC3)sc2n1,-9.36,n,n,n,n,97.3,n
CN(CC(=O)Nc1cccc(F)c1)CC(=O)Nc1ccccc1Oc1ccccc1,-9,n,n,n,n,105,n
CCOC(=O)C1CCCN(C(=O)c2cc(Cl)ccc2Cl)C1 (stereo not drawn),n,n,n,n,n,x,x
SMILES,KCNK3 inh,TMEM16A act,KCNK9 block,Kir21 block,ANO1 block,KCNK3 confirm,KCNK3 uninduced
CCC(C)(C)n1nnnc1C(c1ccccn1)N1CCOCC1 (stereo not drawn),n,n,n,n,n,x,x
CCOC(=O)C1CCCN(C(=O)c2cc(-c3ccc(C)cc3)nc3ccccc23)C1 (stereo not drawn),-9.71,n,n,n,n,107.7,n
CC(C(=O)NCc1ccccc1)N1CCN(c2ccc(F)cc2)CC1 (stereo not drawn),n,n,n,n,n,x,x
COc1cc(/C=C/C(=O)OCC(=O)NCc2ccco2)ccc1O,n,n,n,n,n,x,x
CCc1nnc(NC(=O)CN2CCC(O)(c3ccccc3OC)CC2)s1,n,n,n,n,n,x,x
CC(=Nc1ccc(Br)cc1)c1sc2ccccc2c1O,-11,n,n,n,n,131,n
COc1ccc(-n2c(=O)[nH]c3cc(C(=O)NCCc4ccccc4)ccc3c2=O)cc1OC,n,n,n,n,n,x,x
CCN1C(=O)C(CC(=O)Nc2ccc(OC)cc2)N(CCc2ccc(F)cc2)C1=S (stereo not drawn),-9,n,n,n,n,116,n
CCCCC(=O)Nc1ccc(C(=O)c2ccccc2)cc1,n,n,-6.8,n,n,96,n
O=C(NCC1(c2ccccc2)CCCC1)c1ccccc1,n,n,n,n,n,x,x
CCc1nnc(SCC(=O)Nc2ccccc2)n1CC1CCCO1 (stereo not drawn),-8.73,n,n,n,n,79.0,0.159
CCCCNC(=S)Nc1ccc(Oc2ccccc2)cc1,-9.72,n,-7.45,n,n,95.7,n
Cc1ccc(C)c(OCCC(=O)Nc2cc(S(=O)(=O)N3CCCCC3)ccc2C)c1,n,n,x,x,x,x,x
Cc1nn(-c2ccccc2)c(C)c1NC(=O)COc1ccc2ccccc2c1,n,n,n,n,n,x,x
CC(C)NC(=O)C(c1ccc(F)cc1)N(C(=O)CCC(=O)Nc1ccccn1)C1CCCC1 (stereo not drawn),-12.6,n,n,n,n,89.0,n
Cc1ccc(NC(=O)c2ccccc2F)cc1S(=O)(=O)N1CCCCCC1,n,n,n,n,n,x,x
Clc1cc(CSc2ccccc2)nc(-c2ccccc2)n1,n,n,n,n,n,x,x
N#C/C(=C\c1ccc(O)cc1)c1nc2ccccc2o1,-11,n,n,n,n,130,0.12
COc1ccc2ccccc2c1CN1CCN(C(=O)c2ccco2)CC1,-11,n,n,n,n,90.3,n
CC(C)C(=O)Nc1cccc(NC(=O)c2cccnc2)c1,n,n,n,n,n,x,x
Cc1ccc(C)c(NS(=O)(=O)c2cc(C(=O)NCCSC3CCCCC3)ccc2C)c1,-9.96,n,-7.94,n,n,110.3,n
CC(Oc1ccc(F)cc1)C(=O)Nc1sc2c(c1C(=O)NCc1cccnc1)CCCC2 (stereo not drawn),-8.9,n,n,n,n,113,n
S=C(NCc1ccccc1)NC1CCCc2ccccc21 (stereo not drawn),-13,n,n,-6.2,n,112,n
Cc1c(N2CCCC2)cc2c(c1NC(=O)c1ccccc1Cl)C(C)(C)CC2(C)C,-9.34,n,n,n,n,113.7,0.129
FC(F)(F)c1cnc(COc2ccc(Cl)cc2Cl)c(Cl)c1,-9.65,n,n,n,n,102.3,n
